Measurements from PubChem BioAssay AID1527 (The Scripps Research Institute Molecular Screening Center, 2009).
The campaign covered roughly 290,000 compounds. About 2,600 (0.9%) were called active. Only a selection was taken, and actives are over-represented in it overall. A number with no mark means an inactive call.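 The calls were made as follows: active = inhibition above the mean of all tested compounds plus 3 SD, cutoff set per screening run (cut at about 7.5% in these data); inactive = the rest.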

These molecules were tested on VIM-2 metallo-beta-lactamase (Pseudomonas aeruginosa) (assay: VIM-2 metallo-beta-lactamase inhibitors, primary screen, biochemical, epi-absorbance readout, Pseudomonas aeruginosa enzyme (AID 1527;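 also: red hydrolysis product quenches plate fluorescence so inhibitors raise well fluorescence; 0% = enzyme with DMSO and 100% = DMSO without enzyme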)). Conditions: purified VIM-2, nitrocefin hydrolysis, epi-absorbance fluorescence; at 5.6 µM; stronger effect = higher value.

Question: With Cc1cc(C)c([N+](=O)[O-])cc1-c1ccc(/C=N/NC(=O)c2nonc2N)o1 as the molecule, how does the inhibition read?
Answer: -3.27%

Question: Which inhibition does the source give for Cc1cccc(OCC(=O)NCCCNC(=O)c2ccccn2)c1 here?
Answer: -2.83%

Question: How did the inhibition turn out when COCCCNC(=O)[C@H]1N2C(=O)c3ccccc3C2SC1(C)C (stereo partly specified) was run?
Answer: 0.11%

Question: For CC(=O)c1cccc(NC(=O)COc2ccc(S(=O)(=O)N3CCOCC3)cc2)c1, which inhibition is on record?
Answer: -2.94%

Question: For O=C(NCC(=O)N1CCC2(CC1)NCCc1[nH]cnc12)c1ccc(Br)cc1, which inhibition is on record?
Answer: 0.87%

Question: With CCN(CC)CCCNC(=O)c1c(O)c2cc(F)cc3c2n(c1=O)C(C)CC3 (stereo unspecified) as the molecule, how does the inhibition read?
Answer: 8.41% (active)

Question: Which inhibition does the source give for CN(C)CCSc1nc(N)c2c3c(sc2n1)COC(C)(C)C3 here?
Answer: 10.3% (active)

Question: For CCN(CC)CCCNC(=O)COc1ccc2oc3c(c2c1)CCCC3, which inhibition is on record?
Answer: -0.12%

Question: COc1ccc(OCCn2ccnc2C)cc1 was tested. Which inhibition did it give?
Answer: 0.01%

Question: Which inhibition does the source give for CN(C)Cc1c(O)ccc2c(=O)c(-c3ccccc3Cl)coc12 here?
Answer: -1.33%

Question: Which inhibition does the source give for CCC1CCCCN1CCCNC(=O)c1cc2c(Cl)nc3ccccc3c2s1 (stereo unspecified) here?
Answer: 19.5% (active)

Question: With CCOC(=O)c1sc(NC(=S)n2cc(C)cn2)c(C(=O)OCC)c1C as the molecule, how does the inhibition read?
Answer: -2.26%

Question: With Clc1ccc(CN2CCCCCC2)cc1Cl as the molecule, how does the inhibition read?
Answer: -2.14%

Question: Cc1ccc(SCC(=O)c2cc(C)c(OC(=S)N(C)C)c(C)c2)cc1 was tested. Which inhibition did it give?
Answer: -4.92%

Question: With CC(Oc1cc2oc(=O)c3c(c2cc1Cl)CCCC3)C(=O)NCc1ccncc1 (stereo unspecified) as the molecule, how does the inhibition read?
Answer: 7.79% (active)

Question: With Cc1ccc(N(CC(=O)NCC2CCCO2)C(=O)CNS(=O)(=O)c2ccc(Cl)cc2)cc1 (stereo unspecified) as the molecule, how does the inhibition read?
Answer: -3.97%

Question: With O=C(Nc1ccc(S(=O)(=O)N2CCCCCC2)cc1)c1c(F)cccc1F as the molecule, how does the inhibition read?
Answer: -0.68%

Question: Which inhibition does the source give for COc1ccc(CCn2c(=N)c(C(=O)NCC3CCCO3)cc3c(=O)n4cccc(C)c4nc32)cc1OC (stereo unspecified) here?
Answer: 16.1% (active)

Question: COc1ccc(CCn2c(=N)c(C(=O)NCc3ccco3)cc3c(=O)n4cccc(C)c4nc32)cc1 was tested. Which inhibition did it give?
Answer: -1.42%

Question: Cc1cc(=O)oc2c(C(=O)c3ccccc3)c(OCC(N)=O)ccc12 was tested. Which inhibition did it give?
Answer: -0.26%

Question: Cc1cc(=O)oc2c(C)c(OCC(=O)NCCN3CCOCC3)ccc12 was tested. Which inhibition did it give?
Answer: 5.03%

Question: With COC(=O)c1ccccc1N=Nc1c(C)[nH][nH]c1=O as the molecule, how does the inhibition read?
Answer: 8.28% (active)

Question: How did the inhibition turn out when CN1CCN(Cc2c(C(=O)N3CCc4ccccc4C3)nc3ccc(Cl)cn23)CC1 was run?
Answer: 1.36%

Question: With Cc1nn(-c2cc(Cl)ccc2N)c(=O)c2ccccc12 as the molecule, how does the inhibition read?
Answer: -2.2%

Question: COc1ccccc1C(=O)Nc1ccnn1C1CCN(C(=O)C(C)(C)C)CC1 was tested. Which inhibition did it give?
Answer: -0.24%

Question: How did the inhibition turn out when Nc1cc(N)nc(SCc2cccc(F)c2)n1 was run?
Answer: 3.79%

Question: How did the inhibition turn out when CC1(C)Cc2c(sc(NC(=O)C(=O)NCC3CCCO3)c2C(=O)O)CO1 (stereo unspecified) was run?
Answer: -1.53%

Question: For O=C(NCCOc1ccccc1F)Nc1ccc(Br)cc1, which inhibition is on record?
Answer: -1.38%

Question: How did the inhibition turn out when Cc1ccc2[nH]c(=O)c(CC(=O)O)c(-c3ccccc3)c2c1 was run?
Answer: -3.01%

Question: Cc1cc(=O)oc2c(C)c(OCC(=O)NCCc3ccc(S(N)(=O)=O)cc3)ccc12 was tested. Which inhibition did it give?
Answer: 10.4% (active)

Question: COc1ccc(N(CC(=O)Nc2cccc3ccccc23)S(C)(=O)=O)c(OC)c1 was tested. Which inhibition did it give?
Answer: -2.25%

Question: For CCOCCn1c(-c2ccccc2)nc2ccccc21, which inhibition is on record?
Answer: -2.42%

Question: CC(=O)Nc1ccc(-c2nc3ccccc3o2)cc1 was tested. Which inhibition did it give?
Answer: -1.18%

Question: Which inhibition does the source give for COCCCNC(=S)N(CCN(C)C)Cc1cc2cc3c(cc2[nH]c1=O)OCCO3 here?
Answer: 1.43%

Question: Cc1ccc(Oc2nc(-c3ccccn3)nc3ccccc23)cc1 was tested. Which inhibition did it give?
Answer: -1.45%

Question: How did the inhibition turn out when Cc1c(C=O)c2ccccc2n1CCOc1ccccc1 was run?
Answer: -0.2%

Question: With Cc1cc(NC(=O)/C=C/C(=O)N(c2ccccc2C)C(C(=O)NC2CCCC2)c2ccc(F)cc2)no1 (stereo unspecified) as the molecule, how does the inhibition read?
Answer: 1.56%

Question: For CCOC(=O)N1CCN(C(=O)C2CCN(c3ncnc4c3sc3cccc(F)c34)CC2)CC1, which inhibition is on record?
Answer: 17.8% (active)

Question: For COc1ccc(/C=C/C(=O)NC(=S)N2CCCC(C(N)=O)C2)cc1 (stereo unspecified), which inhibition is on record?
Answer: -3%

Question: For O=C(NCCCc1ccccc1)C(=O)NCC1OCCN1S(=O)(=O)c1ccccc1 (stereo unspecified), which inhibition is on record?
Answer: -2.36%

Question: With Cc1[nH]n(-c2ccccc2)c(=O)c1N=Nc1ccccc1C(=O)N1CCCCC1 as the molecule, how does the inhibition read?
Answer: -0.74%

Question: Which inhibition does the source give for CCCCNC(=S)NNC(=O)c1cc(C)on1 here?
Answer: 9.24% (active)

Question: With Cc1cc(C)c2c(n1)nn1c(-n3ccnc3)cc(C)nc21 as the molecule, how does the inhibition read?
Answer: 5.51%

Question: For CCOC(=O)C1CCN(c2ncnc3c2oc2ccc(Br)cc23)CC1, which inhibition is on record?
Answer: -2.16%

Question: With CCOC(=O)C1(c2ccccc2)NC(c2ccc(N(C)C)cc2)C2C(=O)N(C)C(=O)C21 (stereo unspecified) as the molecule, how does the inhibition read?
Answer: -1.25%

Question: How did the inhibition turn out when O=C(NCCCc1ccccc1)C1CCC(=O)N(CCc2ccc(Cl)cc2)C1 (stereo unspecified) was run?
Answer: -1.97%

Question: CNC(=O)c1cccc2nc3ccccc3nc12 was tested. Which inhibition did it give?
Answer: 12.2% (active)

Question: For COc1cccc(NC(=O)c2cc(S(=O)(=O)N3CCc4ccccc43)cn2C)c1, which inhibition is on record?
Answer: -2.53%

Question: Cc1ccc(S(=O)(=O)N(C)C)cc1NC(=O)c1n[nH]c(=O)c2ccccc12 was tested. Which inhibition did it give?
Answer: -0.87%

Question: Which inhibition does the source give for O=C(NNC(=S)NCCCN1CCOCC1)c1ccncc1 here?
Answer: 6.22%

Question: For COc1ccc(S(=O)(=O)N(CC(=O)NCc2ccco2)c2ccc(F)cc2)cc1, which inhibition is on record?
Answer: -4.2%
